Measurements from ChEMBL document CHEMBL3988442, “University of Dundee, Small-Polar-MMV Screening Library” (2021).
The campaign covered roughly 48,000 compounds. About 13,000 (27%) showed an effect of 50% or more. The list shows a part of the results.

Tested on: Wolbachia pipientis
Assay: Anti-Wolbachia Cell-Based Screen
Type: functional
Parameters: scale not given: in the data most compounds retested in dose-response had high values
Conditions: 5 µM

Row | Compound | Percent Effect
1 | CN(C)c1ncccc1C(=O)N1CCCN(c2cccnn2)CC1 | -6.134%
2 | Cc1ncc(CC(=O)N2CCC(N3C[C@@H](C)O[C@@H](C)C3)CC2)c(=O)[nH]1 | -13.09%
3 | COc1cc2cc(C)c(SCCN3CCCC3)nc2cc1OC.Cl | 167.2%
4 | NC(=O)c1csc(N2CCCC(c3nc4ccccc4[nH]3)C2)n1 (centres undefined) | 1.485%
5 | CCOc1ccc2nc(NC(=O)c3c(C(=O)O)cnn3C)sc2c1 | -2.899%
6 | Cc1cn2c(n1)CCC(NC(=O)CCn1ccnn1)C2 (centres undefined) | -2.127%
7 | Cc1cccc(C(=O)N2CCC3(CC2)CC(c2ccccc2)C(=O)N3)c1 (centres undefined) | -4.545%
8 | Cc1ccc(CN(CC(=O)N2CCOC(C)C2)C2CC2)cc1 (centres undefined) | 133.3%
9 | O=C(N[C@@H]1CN(Cc2ccc3[nH]ccc3c2)C[C@H]1O)c1cscn1 | 101.2%
10 | Fc1ccc(CC2CCN(Cc3nccs3)CC2)cc1 | 16.43%
11 | COc1cccc(CCC2CCCN(C(=O)c3ccc(=O)n(C)n3)C2)c1 (centres undefined) | -50.16%
12 | CCC(NC(=O)c1c(C(=O)O)cnn1C)c1ccc(C)cc1C (centres undefined) | 109.1%
13 | Fc1cccc(N2CCc3ncnc(N4CCOCC4)c3CC2)c1 | 24.23%
14 | COCCC1COC2(CCN(C(=O)CC3CCCC3)CC2)C1 (centres undefined) | -6.475%
15 | O=C(Cc1ccsc1)N1CCCC(c2n[nH]c3nccnc23)C1 (centres undefined) | -11.37%
16 | CCN1CCCC(c2c(-c3ccccc3)ncn2Cc2cccnc2)C1 (centres undefined) | -13.51%
17 | CC(C#N)(NC(=O)Cn1cc(I)cn1)C1CC1 (centres undefined) | 6.618%
18 | CCN(CC)C(CNCc1ccc(OC)c(F)c1)c1ccco1 (centres undefined) | 3.453%
19 | CN(C)C(=O)c1c[nH]nc1C1CCN(S(=O)(=O)c2ccc(Cl)cc2)CC1 | 131.9%
20 | CCC(CC)c1nnc(NC(=O)N2CCC(C(N)=O)CC2)s1 | -0.6648%
21 | O=C(C1CC1)N1CCN(Cc2ccncc2)c2ncccc2C1.O=C(O)C(F)(F)F.O=C(O)C(F)(F)F | 97.41%
22 | Cc1cccc(N2N=C(C(=O)NC(C)Cn3cccn3)CCC2=O)c1 (centres undefined) | -20.26%
23 | O=C(Cc1ccccc1)N1CCOC(c2nc(-c3ncccn3)no2)C1 (centres undefined) | 104.4%
24 | O=C(O)C(F)(F)F.O=C1[C@H]2CN(C3CCOC3)C[C@H]2CN1c1ccccc1 (some centres undefined) | -7.814%
25 | CCCN1CCN(Cc2cccc(OC(C)C)c2)[C@H]2CS(=O)(=O)C[C@H]21 | -22.43%
26 | NS(=O)(=O)CC1CCN(c2ncccc2C(F)(F)F)CC1 | -0.5729%
27 | CCOC[C@]12COC[C@H]1CN(Cc1ccc(F)c(F)c1)C2.O=C(O)C(F)(F)F | 108.4%

Row | Compound | Percent Effect
28 | CCn1cc(CN2CCCN(C(=O)c3ccccc3OC)CC2)cn1 | 106.4%
29 | CC(NC(=O)NCc1cscn1)c1ccc(N2CCOCC2)cc1 (centres undefined) | -18.24%
30 | CC(C)N1CCC(NC(=O)NCc2ccccc2)CC1 | 1.205%
31 | Nc1nc2c(c(NC3CCCC3)n1)CCN(C(=O)C1CCOC1)CC2 (centres undefined) | 4.82%
32 | Cc1ncsc1CNC(=O)NCC1(c2ccc3c(c2)OCO3)CC1 | 120.8%
33 | CCOc1cccnc1C(=O)N1CCCN(c2nc(C)cs2)CC1 | 4.223%
34 | CN(Cc1cc(-c2ccccc2)no1)C1CCCN(c2cccnn2)C1 (centres undefined) | -1.752%
35 | CCc1noc(CN(C)C(=O)C(C)(C)Oc2cccc(Cl)c2)n1 | 11.07%
36 | CCS(=O)(=O)Nc1ccc2[nH]c(C3CCC3)nc2c1 | 5.664%
37 | Cc1ccnc(OC[C@]23COC[C@H]2CN(C(=O)c2cnccn2)C3)n1 | 95.8%
38 | CCn1cc2c(n1)C(COCC1CC1)CN(C(=O)c1cnoc1C)C2 (centres undefined) | -6.391%
39 | O=C(Cc1ccccc1F)NCC1CCN(CCN2CCOCC2)C1 (centres undefined) | 8.19%
40 | COCC(=O)NCc1cc(=O)n2c(n1)CN(C)CCC2.O=C(O)C(F)(F)F | 104.3%
41 | CN(CCOCC(F)(F)F)CC1CCN(CCO)CC1 | -6.866%
42 | CC(C)[C@H](NS(C)(=O)=O)C(=O)NCc1cc(-c2ccco2)nn1C | 131.1%
43 | COc1ccc(NC(=O)C2CC(=O)N(C)C2)cn1 (centres undefined) | 112.1%
44 | O=C(NCCCNC(=O)c1ccccc1)Nc1ccc(F)cc1F | 98.16%
45 | CC1(C)CN(CC(F)(F)F)CCN1CC(=O)NC1CC1 | -2.584%
46 | COCCCNc1c(-c2ccc(Cl)cc2)c(=O)c1=O | 75.4%
47 | O=C(CCCc1ccccc1)Nc1cnc(N2CCOCC2)nc1 | -16.01%
48 | CC(C)CNC(=O)CC1OCCc2ccsc21 (centres undefined) | -17.3%
49 | CN1[C@H](CO)C[C@H](CNCc2ccc(CO)o2)[C@@H]1c1ccccc1F | -6.438%
50 | O=C(CC1CCCCC1)N1CCN(C(=O)NCc2ccccn2)CC1 | -2.156%
51 | CC(C)(NCC(=O)NCC(F)(F)F)c1ccc2c(c1)OCCO2 | 5.568%
52 | Cc1cc(N(C)C)nc(C2COCCN2Cc2csc(C)n2)n1 (centres undefined) | 76.41%
53 | CC(Oc1ccccc1C(F)(F)F)C(=O)NCCCC(N)=O (centres undefined) | -9.185%
54 | O=C(O)C(c1ccc2c(c1)OCO2)N1CCCCCC1 (centres undefined) | 23.77%
